The values below come from PubChem BioAssay (NCI).

This is part of a sample that, as a whole, favours compounds with a hit. Of some 83,000 tested, about 20% had one in any assay.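 For each line, cells grew in 96-well plates with the test compound present at a single concentration for 48 hours.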 Unmarked numbers belong to inactive results. Calls of active or inactive are those of the source. Rule for the calls: active = growth percent below 10; inactive = the rest.

Some test systems named below: SR leukemia; RPMI-8226 leukemia; OVCAR-5 ovarian; OVCAR-4 ovarian; SK-OV-3 ovarian; IGROV1 ovarian; OVCAR-3 ovarian; HS 578T breast; NCI/ADR-RES ovarian; T-47D breast; BT-549 breast; MDA-MB-435 melanoma; SW-620 colon; MCF7 breast; HCT-116 colon; HCC-2998 colon; KM12 colon; OVCAR-8 ovarian.
Common to all, as to assay: NCI-60 one-dose screen, 48 h (100 = growth as untreated, 0 = no growth, -100 = all killed)
Holding throughout (conditions): 10 µM unless noted

With `C=CCn1c(-c2nc3ccc(C(=C(C#N)C#N)c4ccccc4)cc3[nH]2)cc2cc(Br)ccc21`, the growth in the test with SR leukemia is 50.5%; in the test with RPMI-8226 leukemia, 35.7%; in the test with OVCAR-5 ovarian it was 77.5%; in the test on OVCAR-4 ovarian it was 54.5%; in the test with SK-OV-3 ovarian, 63.9%; in the test on IGROV1 ovarian it was 65.1%. Besides, the growth is 51.2% in the test on OVCAR-3 ovarian; 64.4% in the test on HS 578T breast; 54.2% in the test on NCI/ADR-RES ovarian; 43% with T-47D breast; 71.3% with BT-549 breast; 75.2% in the test with MDA-MB-435 melanoma. Moreover, the growth was 61.2% with SW-620 colon; 0.939% (active) in the test on MCF7 breast; 27.4% in the test on HCT-116 colon; 61.2% in the test with HCC-2998 colon; 34.1% in the test with KM12 colon.
For the molecule `Clc1ccc(N/N=c2/oc3ccccc3cc2-c2cc3ccccc3[nH]2)cc1`, the growth was 90.8% with SR leukemia; 62.3% in the test with OVCAR-8 ovarian; 83.4% in the test on OVCAR-5 ovarian; 69.5% with OVCAR-4 ovarian; 89.6% with SK-OV-3 ovarian; 57.2% in the test with IGROV1 ovarian. Also, the growth with OVCAR-3 ovarian is 47.7%; with HS 578T breast, 103%; in the test on NCI/ADR-RES ovarian, 78.5%; with T-47D breast it was 40.4%; with BT-549 breast it was 80.3%; in the test on MDA-MB-435 melanoma, -71.4% (active). Further, the growth was 78.7% in the test with SW-620 colon; 53.3% with MCF7 breast; 66.9% in the test on HCT-116 colon; 95.6% with HCC-2998 colon; 58.1% in the test with KM12 colon.
Regarding `COc1cccc2cc(-c3cc4ccccc4[nH]3)/c(=N\NC(=O)c3ccc(Cl)cc3)oc12`, the growth is 25.7% in the test on SR leukemia; 20.7% in the test on OVCAR-8 ovarian; 49.2% in the test on OVCAR-5 ovarian; 9.76% (active) with OVCAR-4 ovarian; 39.5% with SK-OV-3 ovarian; 26.3% with IGROV1 ovarian. The growth with OVCAR-3 ovarian is 14.7%; in the test on HS 578T breast it was 77%; in the test with NCI/ADR-RES ovarian, 13.3%; in the test on T-47D breast, 13.3%; with BT-549 breast, 58.3%; with MDA-MB-435 melanoma, 44.7%. For the same molecule, the growth with SW-620 colon is 38.3%; in the test on MCF7 breast, 8.32% (active); in the test on HCT-116 colon it was 21.8%; in the test on HCC-2998 colon, 69%; in the test on KM12 colon, 28.2%.
With `COC(=O)/C=C/c1c(C2(C)NC(=O)c3ccccc3N2)c(=O)oc2ccc(Cl)cc12` (configuration not stated), the growth in the test on SR leukemia is 108%; in the test with RPMI-8226 leukemia it was 94.7%; in the test on OVCAR-5 ovarian, 101%; with OVCAR-4 ovarian, 98.7%; in the test with SK-OV-3 ovarian, 106%; in the test on IGROV1 ovarian it was 68.1%. Further, the growth with OVCAR-3 ovarian was 102%; in the test on HS 578T breast it was 90.9%; in the test with NCI/ADR-RES ovarian, 98.3%; with T-47D breast, 91.6%; in the test on BT-549 breast, 87.4%; with MDA-MB-435 melanoma it was 102%. Besides, the growth in the test with SW-620 colon is 96.3%; with MCF7 breast it was 86.9%; in the test with HCT-116 colon, 88.6%; with HCC-2998 colon it was 102%; in the test on KM12 colon it was 93.4%.
`O=S(=O)(Nc1ccc2c(c1)OCO2)c1ccc(-c2cnc(C3CC3)o2)cc1`: the growth in the test on SR leukemia was 26.6%; with OVCAR-8 ovarian, 46.8%; in the test with OVCAR-5 ovarian, 60.7%; in the test with OVCAR-4 ovarian, 36.3%; in the test with SK-OV-3 ovarian it was 62.1%; in the test on IGROV1 ovarian it was 40.6%. For the same molecule, the growth in the test on OVCAR-3 ovarian was 7.46% (active); with HS 578T breast, 45.5%; with NCI/ADR-RES ovarian, 16.6%; in the test with T-47D breast, 31.7%; with BT-549 breast it was 42.1%; with MDA-MB-435 melanoma, 0.417% (active). In addition, the growth was 21.2% in the test on SW-620 colon; 22.3% with MCF7 breast; 19.9% in the test with HCT-116 colon; 73.5% with HCC-2998 colon; 23.1% in the test with KM12 colon.
With `Oc1cccc2ccc(-c3nnc(SCc4ccc(O)c5ncccc45)o3)nc12`, the growth in the test on SR leukemia was 26.1%; with RPMI-8226 leukemia, 2.55% (active); in the test with OVCAR-5 ovarian it was 40.9%; with OVCAR-4 ovarian it was 20.5%; with SK-OV-3 ovarian, 12.3%; in the test with IGROV1 ovarian, 13.4%. The growth in the test with OVCAR-3 ovarian was 2.66% (active); in the test on HS 578T breast it was 8.45% (active); in the test with NCI/ADR-RES ovarian it was 17.3%; in the test with T-47D breast it was 16%; with BT-549 breast, 15.9%; in the test with MDA-MB-435 melanoma, 12%. Also, the growth is 19.2% in the test on SW-620 colon; 4.96% (active) in the test on MCF7 breast; 5.66% (active) in the test on HCT-116 colon; 27.6% in the test on HCC-2998 colon; 8.28% (active) in the test with KM12 colon.
As for `CN(C)CCNC(=O)c1ccc(-c2nc3ccc4[nH]ncc4c3c3c2CCC3)cc1`, the growth was -1.05% (active) in the test on SR leukemia; -15.7% (active) in the test with RPMI-8226 leukemia; 9.58% (active) in the test on OVCAR-8 ovarian; 21.4% in the test on OVCAR-5 ovarian; 0.409% (active) with SK-OV-3 ovarian; 2.15% (active) in the test with OVCAR-3 ovarian. The growth in the test on HS 578T breast was -25% (active); in the test on NCI/ADR-RES ovarian, 81.3%; in the test on T-47D breast it was 32.8%; with BT-549 breast, -19.5% (active); in the test on MDA-MB-435 melanoma, 22.2%; with SW-620 colon, 3.38% (active). Also, the growth in the test with MCF7 breast is 1.36% (active); in the test with HCT-116 colon, 2.43% (active); in the test on HCC-2998 colon, 2.85% (active); with KM12 colon it was 4.08% (active).
Turning to `c1ccc(C(c2nc3ncncc3[nH]2)N2CSc3nc4ccccc4n3C2)cc1` (configuration not stated), the growth was 111% with SR leukemia; 104% in the test with RPMI-8226 leukemia; 103% in the test with OVCAR-5 ovarian; 99.7% in the test on OVCAR-4 ovarian; 102% in the test on SK-OV-3 ovarian; 99.9% in the test on IGROV1 ovarian. Further, the growth in the test with OVCAR-3 ovarian was 105%; in the test on HS 578T breast, 108%; in the test with NCI/ADR-RES ovarian, 104%; in the test on T-47D breast, 110%; with BT-549 breast, 102%; in the test on MDA-MB-435 melanoma, 105%. Also, the growth with SW-620 colon is 98%; with MCF7 breast, 94.9%; with HCT-116 colon, 114%; with HCC-2998 colon, 107%; in the test on KM12 colon it was 94.4%.
Turning to `Oc1ccc(CSc2nnc(-c3ccc(Cl)cc3)n2-c2ccccc2)c2cccnc12`, the growth in the test with SR leukemia was 31%; in the test with RPMI-8226 leukemia, 16.4%; in the test with OVCAR-5 ovarian it was 57.7%; with OVCAR-4 ovarian it was 38%; in the test on SK-OV-3 ovarian, 32.6%; with IGROV1 ovarian it was 24.2%. The growth is 25.3% in the test on OVCAR-3 ovarian; 25.8% in the test on HS 578T breast; 4.53% (active) in the test on NCI/ADR-RES ovarian; 48.9% with T-47D breast; 35.7% with BT-549 breast; 17.1% in the test with MDA-MB-435 melanoma. For the same molecule, the growth is 23.9% with SW-620 colon; 9.16% (active) with MCF7 breast; 13.3% with HCT-116 colon; 32.8% with HCC-2998 colon; 21.3% in the test with KM12 colon.
